In all, about 220,000 compounds went through this assay and about 8,200 (3.7%) were called active. This is one part of a sample in which actives are shown more often than they occur.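 Rule for the calls: active = compounds that reduced the stress-induced luciferase reporter signal by more than about 70% of percent inhibition (limit read from the data); inactive = the rest.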
experiment: blockers of ER-stress CHOP reporter expression – cell-based, unfolded protein response, luciferase reporter, primary screen (AID 2732); conditions: CHO-K1 CHOP-promoter luciferase, tunicamycin-induced, 15-18 h; at 10 µM; stronger effect = higher value;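 note: 0% = tunicamycin plus vehicle and 100% = wells without tunicamycin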

SMILES | inhibition
Cc1ccc(C(=O)Nc2nc(N)n(-c3ccccc3)n2)cc1 | 12.8% (inactive)
O=C(NN1C(=O)C2C(C1=O)C1C=CC2C12CC2)c1ccccc1Cl (stereo not given) | 3.92% (inactive)
Cc1nc(=O)c(-c2ccccc2)c(C)n1-c1ccc(Br)cc1 | 3.14% (inactive)
O=C(Nc1cccn(Cc2ccccc2Cl)c1=O)NC1CCCCC1 | 26.3% (inactive)
O=C(Cc1ccccc1)N/N=C/c1ccc(Cl)cc1Cl | -13.9% (inactive)
Cc1[nH]n(-c2ccccc2)c(=O)c1N=Nc1ccccc1C(=O)N1CCCCC1 | 59.1% (inactive)
C=CCn1c(N)c(C(=O)OCC(C)C)c2nc3ccccc3nc21 | 18% (inactive)
Cc1cccc(N=C2NC(=O)/C(=C/c3cn(C)c4ccccc34)S2)c1 | 14% (inactive)
COc1ccc(Nc2nc(NCc3ccco3)nc(N/N=C/c3ccccc3Cl)n2)cc1 | -19.9% (inactive)
CCn1c(SCC(=O)Nc2sc(C)c(C)c2C#N)nnc1C1CC1 | 5.65% (inactive)
CCc1ccc(-c2nn(-c3ccccc3)cc2CSC(=N)N)cc1 | 103% (active)
Cc1nc(Cl)c(C#N)c2c1CCCC2 | 18.3% (inactive)
Fc1c(F)c(C(F)(F)F)c(F)c(F)c1N1CCN(c2ccc3nnc(C(F)(F)F)n3n2)CC1 | 72.7% (active)
Cn1c(=O)c2[nH]c(NCC3CCCO3)nc2n(-c2ccccc2)c1=O (stereo not given) | 8.41% (inactive)
CCOc1ccc(NC(=O)CN2CCN(CC(=O)Nc3ccc(OC)cc3)CC2)cc1 | 34.6% (inactive)
O=C(O)CSCC(=O)Nc1cccc(C(F)(F)F)c1 | -3.97% (inactive)
CCn1c(=O)c2cc(C(=O)Nc3cccc(C(C)=O)c3)sc2c2ccccc21 | -10.2% (inactive)
Cc1nc(Nc2ccc3c(c2)OCCO3)c2nnn(Cc3ccccc3Cl)c2n1 | 69.6% (inactive)
COc1ccc2nc(NC(=O)c3ccc(Br)s3)sc2c1 | 95.9% (active)
Cc1cc(C)nc(Nc2cc([N+](=O)[O-])ccc2C)n1 | 0.9% (inactive)
CN1CCN(c2ncc3c(n2)CC(c2ccccc2F)CC3=O)CC1 (stereo not given) | 15.3% (inactive)
Cc1nc(C(=O)N2CCCC(C(=O)c3ccc(Cl)cc3)C2)cs1 (stereo not given) | -9.72% (inactive)
C=C1CCN([C@H](C(=O)NCc2cc(OC)c(OC)c(OC)c2)C(C)C)S(=O)(=O)c2ccccc21 | -3.31% (inactive)
Cc1ccc(NC(=O)NC(=O)N(C2CCCCC2)S(=O)(=O)c2ccccc2)cc1 | 84% (active)
CCOC(=O)/C(C#N)=C/c1ccc(N2CCN(Cc3ccccc3)CC2)cc1 | 5.69% (inactive)
CCCCCCCCCCCCN1C(=O)CSC1c1cccnc1 (stereo not given) | 28.5% (inactive)
Cc1nc2nc(SCC(=O)c3ccccc3)[nH]c2cc1Br | -0.2% (inactive)
CCOC(=O)N1CCN(c2c(NCCN3CCN(c4ccccc4F)CC3)c(=O)c2=O)CC1 | 18.8% (inactive)

SMILES | inhibition
Cc1ccc2c(c1)nnc1nnc(SCC(=O)O)n12 | 3.13% (inactive)
Cn1cccc1/C=N/NC(=O)CNc1cccc2ccccc12 | 10.8% (inactive)
Cc1ccsc1/C=N/NC(=O)Cc1cc(=O)[nH][nH]1 | 10.3% (inactive)
COc1ccc(C(=O)c2oc3ccc(Br)cc3c2NC(C)=O)cc1 | 10% (inactive)
CCOC(=O)CSc1nc(C)c(Oc2ccc(Cl)cc2Cl)c(=O)[nH]1 | 10.4% (inactive)
COC(=O)/C=C\C(=O)Nc1cccc([N+](=O)[O-])c1 | 107% (active)
CCC(C)(C)c1ccc(OCC(=O)N(C)C)c(C(C)(C)CC)c1 | 85.7% (active)
Oc1c(Cl)cc(Cl)c(Cl)c1Cc1c(O)c(Cl)cc(Cl)c1Cl | 93.3% (active)
Cn1c(SCC(=O)N2CCOCC2)nnc1-c1ccc2ncccc2c1 | -14.7% (inactive)
COc1ccc(NC(=S)NCCNC(C)=O)cc1 | -5.59% (inactive)
CCCCCn1c(SCCC(C)C)nc2c1c(=O)[nH]c(=O)n2C | 97.9% (active)
Cc1ccc(OS(=O)(=O)c2ccc(-c3csc(C)n3)s2)c(C)c1 | 22.5% (inactive)
Cc1ccc(S(=O)(=O)N(C)CC(=O)NC2CCCC2)cc1 | 36.5% (inactive)
COc1ccc(CC(=O)Nc2ccc(-c3nnc(-c4ccc(C)cc4)o3)cc2)cc1 | 83.6% (active)
Cc1c([N+](=O)[O-])c(N)nn1C | 4.08% (inactive)
CCOC(=O)C(C)Sc1nc2ccccc2c(=O)n1CC1CCCCC1 (stereo not given) | 99.3% (active)
CCCC(=O)Nc1ccc2c(c1)nc(CCNC(=O)c1ccco1)n2C | -14.7% (inactive)
O=C(Nc1nc2c(F)cc(F)cc2s1)C1COc2ccccc2O1 (stereo not given) | 17.5% (inactive)
COc1ccc(CCNC(=O)/C(C#N)=C2\N=C(NC(=O)c3cccs3)c3ccccc32)cc1 | 81.3% (active)
C/C(=N\NC(=O)c1cc2c(s1)CCC(C)C2)c1cccnc1 (stereo not given) | 6.64% (inactive)
CN(C)C(=S)Nc1ccc(Br)cc1Cl | -7.26% (inactive)
COc1ccc(S(=O)(=O)N(CC(=O)N/N=C/c2ccccc2C(=O)O)c2ccccc2OC)cc1 | -10.7% (inactive)
CC/C=C/C(=O)N1CC2(CC(c3cccc(NC(=O)CC)c3)=NO2)C[C@H]1C(N)=O (stereo not given in full) | -5.15% (inactive)
CC12C(=O)N(c3ccccc3)C(=O)C1C(c1ccccc1)N1CCCN12 (stereo not given) | 7.95% (inactive)
CCOc1c(Cl)cc(/C=N/O)cc1OC | 10.4% (inactive)
CC(C)CCNC(=O)C1CCC(CNc2c(N3CCC(C)CC3)c(=O)c2=O)CC1 (stereo not given) | 1.09% (inactive)
Cc1ccc(S(=O)(=O)NNC(=O)Nc2cccc3ccccc23)cc1 | 36.5% (inactive)

Reference: PubChem BioAssay AID2732 (Emory University Molecular Libraries Screening Center, 2010)
